BJeLR viab HTS – BJeLR cell viability reduction; BJeLR fibroblasts viability, CellTiterGlo ATP luminescence, 48 h; HRASV12, hTERT and SV40 LT/ST transformed; viability loss activity score, % (concentration not given with the values); actives 0.64% (n = 30,000); AID 2275; in the data active = viability loss activity score above about 50%;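 note: higher score means fewer live cells and less ATP luminescence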
A1 inh – blocks A1 activity; MEF A1-2A-BIM cells, caspase-Glo luminescence, 3 h; percent of clofoctol signal, DMSO as zero; caspase activation, % (test concentration not listed); actives 0.51% (n = 21,000); AID 2241;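 active = most replicate scores above 10, or exactly half above 10 with mean activity above 10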;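 note: effector caspase 3 and 7 activity cleaving a DEVD luciferin substrate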
Of the large screens only hits and unclear results are named; the others gave an inactive call. Shown are actives, neighbours in structure and some others; about 0.89% of the full set was active somewhere.

CCN1CSC(=S)N(Cc2ccccc2)C1	BJeLR viab HTS 54
O=C(Cc1nc(-c2cccs2)no1)Nc1cccc(C(F)(F)F)c1	none
C=C1C(=O)O[C@H]2C1[C@H](OC(=O)/C(C)=C/CO)C/C(C)=C\CC[C@@]1(C)OC21 (stereo partly drawn)	none
CCOC(=O)c1cnc(S/C=C/C(=O)c2ccc(C)cc2)nc1N	BJeLR viab HTS 90
COC1CC(OC2CCC3(C)C(CCC4(O)C3CC(OC(=O)c3ccccc3)C3(C)C(O)(C(C)=O)CCC43O)C2)OC(C)C1OC1CC(OC)C(OC2OC(C)C(OC3OC(CO)C(O)C(O)C3O)C(OC)C2O)C(C)O1 (stereo not drawn)	none
COc1ccc(NC(=O)N(C)C[C@@H]2Oc3ccc(NC(=O)Nc4ccc(C(F)(F)F)cc4)cc3C(=O)N([C@H](C)CO)C[C@H]2C)cc1	none
C=C(C(=O)O[C@H]1C[C@]2(C)C(C(C=O)CC[C@H]2O)[C@H]2OC(=O)C(=C)[C@H]12)C(O)CO (stereo partly drawn)	none
N#Cc1c(-c2ccccc2)cc(-c2cccs2)nc1SCS(=O)Cc1ccccc1 (stereo not drawn)	none
CCCc1ccc(-c2c(C)sc(N)c2C#N)cc1	A1 inh 12
CN(Cc1ccccc1)S(=O)(=O)c1ccc(C(=O)Nc2ccc(-c3nc4ccccc4[nH]3)cc2)cc1	BJeLR viab HTS inconclusive, A1 inh 22
Cc1noc(C)c1S(=O)(=O)Nc1cccc2c1O[C@@H](CN(C)Cc1ccncc1)[C@@H](C)CN([C@@H](C)CO)C2=O	none (no result: A1 inh)
COc1cccc(NC(=O)Cn2ncc3c4ccccc4n(Cc4ccccc4)c3c2=O)c1	A1 inh 17
CCC(=O)Nc1c2c(nn1-c1ccc(C)cc1)CS(=O)C2 (stereo not drawn)	none (no result: A1 inh)
CCN(C(=O)c1cnccc1C(F)(F)F)c1ccc(Cl)cc1Cl	none
C[C@@H]1CN([C@H](C)CO)C(=O)c2cc(NS(=O)(=O)c3ccccc3)ccc2O[C@@H]1CN(C)Cc1ccc(Oc2ccccc2)cc1	none
CC(C)=CCc1c(O)cc(O)c2c1O[C@H](c1ccccc1)CC2=O	A1 inh 23
CCc1ccc(N=Cc2c(O)[nH]c(=S)[nH]c2=O)cc1	none
C=C1C(=O)O[C@@H]2C3C(=C(C)[C@@H](O)[C@@H](OC(=O)/C(=C/C)COC(C)=O)[C@@H]12)C(=O)[C@H]1O[C@@]31C (stereo partly drawn)	BJeLR viab HTS 90
Nc1ncnc2c1c(I)cn2C1OC(CO)C(O)C1O (stereo not drawn)	BJeLR viab HTS 63, A1 inh 26
C[C@@H]1C[C@@H]2O[C@H]2/C=C/C=C\C(=O)Cc2c(Cl)c(O)cc(O)c2C(=O)O1	BJeLR viab HTS 81
CN(C)c1ccc(/C=C2/C(=N)N3N=C(COc4ccccc4)SC3=NC2=O)cc1	none
COC(=O)c1ccc(Nc2cc(C)nc3ccccc23)cc1	BJeLR viab HTS 62
C=C(C)CC1(NC(C)c2ccccc2)CCCCC1 (stereo not drawn)	A1 inh 9.8
C[C@H](CO)N1C[C@H](C)[C@@H](CN(C)Cc2ccc(C(F)(F)F)cc2)Oc2c(NC(=O)C3CCCCC3)cccc2C1=O	none (no result: A1 inh)
C[C@@H]1CN([C@@H](C)CO)C(=O)c2cc(NS(=O)(=O)c3cn(C)cn3)ccc2O[C@H]1CN(C)Cc1ccc(C(F)(F)F)cc1	none
Cc1cc(Br)ccc1NCc1ccc2c(c1)OCO2	none
CCn1c2c(c3cc(C4CCCCC4)ccc31)CCCC2=O	none
C=C1C(=O)O[C@H]2[C@H]1[C@@H](OC(=O)C(C)(O)CCl)C(OC(C)=O)/C(C(=O)OC)=C\CC[C@@]1(C)O[C@H]21 (stereo partly drawn)	BJeLR viab HTS 50
CC1(C)C(=O)C=C[C@@]2(C)C1C=C[C@]1(C)C2CC[C@@]2(C)[C@H](c3ccoc3)OC(=O)C3OC321 (stereo partly drawn)	none
COc1cc(O)cc2c1C(=O)OC(C)C2 (stereo not drawn)	none
CCOC(=O)N1CCN(c2ccc3ccccc3n2)CC1	none
COC(=O)c1cc(NC(=O)c2cccc(Cl)c2)cc(C(=O)OC)c1	none
O=C(Nc1ccc([N+](=O)[O-])cc1Cl)c1cc(Cl)ccc1O	BJeLR viab HTS 98.9
Cc1ccc(CNC(=O)C2C3C=CC4(CN(Cc5cccs5)C(=O)C24)O3)cc1 (stereo not drawn)	none (no result: A1 inh)
COc1cc2ncnc(Nc3cccc(Br)c3)c2cc1OC	none
CCn1c2c(c3cc(C4CCCCC4)ccc31)CCC/C2=N\O	A1 inh 15
COc1ccc(S(=O)(=O)N(C)C[C@H]2Oc3ccc(NC(=O)Nc4ccc(F)cc4)cc3C(=O)N([C@H](C)CO)C[C@@H]2C)cc1	none
Cc1ccc(S(=O)(=O)Nc2cccc3c2O[C@H](CN(C)Cc2ccccc2)[C@H](C)CN([C@@H](C)CO)C3=O)cc1	none (no result: A1 inh)
CC1=CC(C)(C)N(C(=O)Nc2ccc(C)cc2)c2ccccc21	none (no result: A1 inh)
CCC1CCCCN1Cc1c(O)ccc2cc(-c3nc4ccccc4[nH]3)c(=O)oc12 (stereo not drawn)	none (no result: A1 inh)
N#CSCC(=O)C12CC3CC(CC(C3)C1)C2	A1 inh 36
O=C(CCn1c(SCc2ccc(F)cc2)nc2c(sc3ccccc32)c1=O)NCC1CCCO1 (stereo not drawn)	none (no result: A1 inh)
O=C(CSc1n[nH]c(=O)n1-c1cccc(C(F)(F)F)c1)N1CCC(C(F)(F)F)CC1	none
COC(=O)Cn1c(=O)c2c(nc3n2CCN3c2ccccc2)n(C)c1=O	A1 inh 37
Cc1ccc(S(=O)(=O)Nc2ccc3c(c2)C(=O)N([C@H](C)CO)C[C@@H](C)[C@@H](CN(C)S(C)(=O)=O)O3)cc1	none
COC(=O)c1cc(NS(=O)(=O)Cc2ccccc2)cc(C(=O)OC)c1	none
CCc1ccc2nc(Nc3nc4ccccc4c(=O)[nH]3)nc(C)c2c1	BJeLR viab HTS 87
Cc1ccc(-c2nsc(SCC(=O)c3ccc(Cl)cc3)n2)cc1	none
C[C@@H]1O[C@@H](OC[C@H]2O[C@@H](Oc3ccc(O)cc3)[C@H](O)[C@@H](OC(=O)c3ccc(O)cc3)[C@@H]2O)[C@H](O)[C@H](O)[C@H]1O	none
COc1ccc(CCNc2nc(SCC(=O)c3ccc(F)cc3)nc3ccccc23)cc1OC	A1 inh 16
CCOC(=O)c1cc(Sc2ccccc2NC(=O)c2ccccc2)cc(C(=O)OCC)n1	none
CC(O)(C(=O)Nc1ccc(S(=O)(=O)c2ccccc2)cc1)C(F)(F)F (stereo not drawn)	none
CCCCN(CC)S(=O)(=O)c1ccc(C(=O)Nc2ccccc2-c2nc3ccccc3[nH]2)cc1	none (no result: A1 inh)
C[C@@H]1CN([C@H](C)CO)C(=O)c2cc(NC(=O)NC3CCCCC3)ccc2O[C@@H]1CN(C)C(=O)NC1CCCCC1	none
Cc1nc(Oc2ccc3c(C)cc(=O)oc3c2)c2c3c(sc2n1)CCC3	none
COc1ccc(-c2cc(=O)c3c(O)cc(O[C@H]4O[C@H](CO[C@@H]5O[C@@H](C)[C@H](O)[C@@H](O)[C@H]5O)[C@@H](O)[C@H](O)[C@H]4O)cc3o2)cc1	none
C=CCn1c(Sc2ncnc3c2cnn3-c2ccccc2)nnc1-c1ccncc1	BJeLR viab HTS 69
CCN(CC)c1ccc(/C=C2\CCc3ccccc3C2=O)cc1	none (no result: A1 inh)
C[C@H](CO)N1C[C@H](C)[C@@H](CN(C)C(=O)Nc2ccc(F)cc2)Oc2ccc(NC(=O)Cn3cnnn3)cc2C1=O	none
C=C1C(=O)O[C@H]2[C@H]1[C@@H](OC(=O)/C(C)=C\C)C(OC(C)=O)/C(C(=O)OC)=C\CC[C@@]1(C)O[C@H]21 (stereo partly drawn)	BJeLR viab HTS 68
O=C(CCCCCN1C(=O)c2cccc3cccc(c23)C1=O)NO	BJeLR viab HTS 114
COC(=O)c1c[nH]n2c(=O)c(Cc3ccc(F)cc3Cl)c(C)nc12	none
Nc1cccc(-c2cc3c(Oc4cccc(O)c4)ncnc3[nH]2)c1	A1 inh 22.9
